This note sets out measurements from PubChem BioAssay (NCATS).

Assay [1] deals with Cytochrome P450 2C9 (Homo sapiens) (UniProt P11712). As to the kind of experiment: qHTS Assay for Inhibitors and Substrates of Cytochrome P450 2C9 (AID 883). Further: nearly all actives have a fitted effect of over 60% in size. Further: potency means the concentration at half of the fitted maximal effect. The procedure, abridged: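 Luminescent read-out of deoxyluciferin hydroxylation, normalized to 57uM sulphaphenazole (AC100). Reaction: 10nM enzyme, 100uM Luciferin-H (equal to KM), 25mM KPO4, 10 min compound preincubation, then 60 min with NADPH regeneration, both at 37C.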
Background: Quantitative high-throughput screening tests each substance at several concentrations.

In assay [2] the target is Cytochrome P450 3A4 (Homo sapiens) (UniProt P08684). As to the kind of experiment: qHTS Assay for Inhibitors and Substrates of Cytochrome P450 3A4 (AID 884). Further: series mostly up to about 57 µM; nearly all actives have a fitted effect of over 50% in size. In outline: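 20 nM human CYP3A4 with 25 uM Luciferin-PPXE (at KM) in 200 mM KPO4, preincubated 10 min with compound; NADPH regeneration started a 60 min RT reaction. Luciferin detected by luminescence, normalized to 57 uM ketoconazole as full inhibition.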

The target is the same in assay [3]. The experiment in a line: qHTS Assay for Activators of Cytochrome P450 3A4 (AID 885). Further: nearly all actives have a fitted effect of over 65% in size. The procedure, abridged:
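Signal was normalized against complete inhibition by 57 uM ketoconazole. The reaction used 20nM CYP3A4 with 25uM Luciferin-PPXE, 10-min compound preincubation and a 60-min NADPH-supported step at RT.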

Assay [4] in a line: Confirmation and Secondary Assay for Modulators of Hemoglobin Beta Chain Splicing at IVS2 654 locus (AID 910).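 Further: HeLa cells stably carrying EGFP split by mutant beta-globin IVS2-654 intron; per-well total GFP intensity by laser scanning cytometry after 2-day treatment.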 The procedure, abridged: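 Readout: per-well total peak green fluorescence (488 nm ex, 500–520 nm em) from objects 5–250 µm, reflecting correct splicing of an EGFP-654 reporter. Compounds were applied for 2 days at 37 °C to overnight-plated HeLa EGFP-654 cells; controls were DMSO and 500 nM IVS2-654 PNA.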

Assay [5] is described as follows: Cellular Toxicity (caspase-3) Hek293 (AID 664).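 Further: cells exposed to compound for 16 h at 37 °C before readout.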 In outline: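 Activation of caspase-3/7 is measured as increased luminescence from cleaved peptide-aminoluciferin substrate in HEK293 cells treated 16 hours at 37 °C. AC50 values come from Hill-equation fits of concentration-response data.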
The nature of assay [6]: Cellular Toxicity (caspase-3) N2a (AID 665).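 Further: compound exposure lasted 16 h at 37 °C before readout.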 The procedure, abridged: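 Plated mouse neuroblastoma N2a cells received titrated compounds for 16 h in complete medium. Caspase activity was then detected with a peptide-aminoluciferin luminescent reagent.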
The nature of assay [7]: Cellular Toxicity (caspase-3) NIH 3T3 (AID 666).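 Further: caspase signal read after 16 h compound exposure.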 In outline: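 Concentration-response qHTS in NIH 3T3 mouse fibroblasts scores caspase-3/7 activation as rising luminescence after 16 hr compound exposure. Signals are scaled between DMSO-only and 100 uM tamoxifen.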
Assay [8] is described as follows: Cellular Toxicity (caspase-3) Renal Proximal Tubule (AID 667).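 Further: cells exposed to compound for 16 hours at 37 °C before detection.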 The procedure, abridged:
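Primary rat proximal tubule cells, 1000/well, 5 h plating at 37 °C, then compound 16 h at 37 °C. Caspase-Glo 3/7 reagent, 1 h RT, luminescence. Normalized to DMSO (basal) and 10 uM staurosporine (100%); Hill-fit AC50.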

Assay [9] deals with Cytochrome P450 2D6 (Homo sapiens) (UniProt P10635). As to the kind of experiment: qHTS Assay for Inhibitors and Substrates of Cytochrome P450 2D6 (AID 891). Further: potency means the concentration at half of the fitted maximal effect; nearly all actives have a fitted effect of over 60% in size. The following applies: recombinant CYP2D6, luciferin-ME EGE luminescence. In outline: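 Human CYP2D6 (5 nM) with 30 uM Luciferin-ME EGE (at Km) in 100 mM KPO4, compound preincubated 10 min, then NADPH regeneration system for 60 min at room temperature. Luciferin read by luminescence; normalized to 1.43 uM quinidine.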

Assay [10] concerns the target Cytochrome P450 2C19 (Homo sapiens) (UniProt P33261). As to the kind of experiment: qHTS Assay for Inhibitors and Substrates of Cytochrome P450 2C19 (AID 899). Further: potency means the concentration at half of the fitted maximal effect; nearly all actives have a fitted effect of over 60% in size. The following applies: recombinant CYP2C19, luciferin-H EGE luminescence. In outline:
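Luminescence readout of luciferin formed from 10uM Luciferin-H EGE (KM level) by 5 nM CYP2C19 in 50mM KPO4. 60 min NADPH-driven reaction at 37C after 10 min compound preincubation; data scaled to 57uM ketoconazole inhibition.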

Results filed as inconclusive are left out. Entries that show only a call come without a potency. Calls of active or inactive are those of the source. The call rests on the fitted dose curve; in most records, active means well fitted curve in the direction sought with a large enough effect; inconclusive means small, poorly fitted or top-dose-only effect, or another doubt; inactive means no such curve, though single readings can be large; an effect the other way counts as inactive or inconclusive.

Chain of Cytochrome P450 2C9 (Homo sapiens) (P11712 whole entry, looked up): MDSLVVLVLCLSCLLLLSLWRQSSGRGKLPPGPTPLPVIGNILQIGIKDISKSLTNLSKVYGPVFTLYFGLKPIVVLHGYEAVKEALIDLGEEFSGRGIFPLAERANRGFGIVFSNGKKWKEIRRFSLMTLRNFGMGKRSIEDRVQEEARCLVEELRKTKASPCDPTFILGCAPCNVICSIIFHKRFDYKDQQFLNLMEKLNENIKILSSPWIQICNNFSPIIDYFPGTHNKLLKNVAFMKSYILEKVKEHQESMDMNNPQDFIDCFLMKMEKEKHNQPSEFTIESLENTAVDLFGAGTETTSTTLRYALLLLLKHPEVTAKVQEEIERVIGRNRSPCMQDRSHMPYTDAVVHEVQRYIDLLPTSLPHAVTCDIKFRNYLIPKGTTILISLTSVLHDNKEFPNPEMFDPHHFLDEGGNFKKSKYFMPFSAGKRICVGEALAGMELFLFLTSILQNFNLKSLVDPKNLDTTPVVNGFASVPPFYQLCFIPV
Chain of Cytochrome P450 3A4 (Homo sapiens) (P08684 whole entry, looked up): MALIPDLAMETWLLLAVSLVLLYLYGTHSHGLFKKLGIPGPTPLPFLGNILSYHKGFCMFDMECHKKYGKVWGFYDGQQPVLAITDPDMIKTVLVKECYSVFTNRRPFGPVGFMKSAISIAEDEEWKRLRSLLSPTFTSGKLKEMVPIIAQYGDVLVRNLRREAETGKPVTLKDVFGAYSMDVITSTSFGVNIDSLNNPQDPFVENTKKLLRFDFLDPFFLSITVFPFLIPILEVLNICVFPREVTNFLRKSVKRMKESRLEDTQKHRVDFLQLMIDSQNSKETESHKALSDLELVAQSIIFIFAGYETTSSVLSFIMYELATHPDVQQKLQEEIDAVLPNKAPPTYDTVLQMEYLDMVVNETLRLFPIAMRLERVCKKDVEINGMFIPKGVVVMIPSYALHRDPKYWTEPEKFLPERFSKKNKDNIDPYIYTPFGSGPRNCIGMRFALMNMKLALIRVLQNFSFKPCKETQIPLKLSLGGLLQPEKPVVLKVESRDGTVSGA
Chain of Cytochrome P450 2C19 (Homo sapiens) (P33261 whole entry, looked up): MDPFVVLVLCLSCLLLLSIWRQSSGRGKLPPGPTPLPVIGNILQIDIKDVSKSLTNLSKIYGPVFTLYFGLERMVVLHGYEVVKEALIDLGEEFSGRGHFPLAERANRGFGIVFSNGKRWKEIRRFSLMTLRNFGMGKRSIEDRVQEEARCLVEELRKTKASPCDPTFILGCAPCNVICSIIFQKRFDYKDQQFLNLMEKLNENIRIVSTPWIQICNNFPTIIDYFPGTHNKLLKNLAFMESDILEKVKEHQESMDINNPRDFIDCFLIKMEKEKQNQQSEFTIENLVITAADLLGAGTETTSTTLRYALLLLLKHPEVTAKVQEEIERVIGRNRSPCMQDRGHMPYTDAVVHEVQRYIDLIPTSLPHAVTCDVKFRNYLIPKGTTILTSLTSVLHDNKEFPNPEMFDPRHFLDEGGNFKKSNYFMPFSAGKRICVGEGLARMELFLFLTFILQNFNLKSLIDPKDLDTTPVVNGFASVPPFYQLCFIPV
Chain of Cytochrome P450 2D6 (Homo sapiens) (P10635 whole entry, looked up): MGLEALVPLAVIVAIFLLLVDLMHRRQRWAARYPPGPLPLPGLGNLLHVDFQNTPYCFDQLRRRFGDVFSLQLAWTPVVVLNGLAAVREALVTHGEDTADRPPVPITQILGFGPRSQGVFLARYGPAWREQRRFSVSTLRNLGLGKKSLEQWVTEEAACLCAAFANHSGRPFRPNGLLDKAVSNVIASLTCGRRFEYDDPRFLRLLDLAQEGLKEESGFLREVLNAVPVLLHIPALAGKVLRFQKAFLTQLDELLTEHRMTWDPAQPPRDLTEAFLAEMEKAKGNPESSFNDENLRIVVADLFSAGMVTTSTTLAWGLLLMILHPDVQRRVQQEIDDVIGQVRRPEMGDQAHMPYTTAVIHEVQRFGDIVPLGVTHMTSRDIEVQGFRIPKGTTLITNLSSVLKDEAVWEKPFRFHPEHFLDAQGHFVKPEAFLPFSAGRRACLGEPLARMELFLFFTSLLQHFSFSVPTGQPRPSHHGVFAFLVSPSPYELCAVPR

For `CCC(=C(CC)c1ccc(O)cc1)c1ccc(O)cc1`, in [1], the Potency was 12.6 µM (active).
On to `CC[C@H](C)C(=O)O[C@H]1C[C@H](O)C=C2C=C[C@H](C)[C@H](CC[C@@H](O)C[C@@H](O)CC(=O)O)[C@H]21`, for which the Potency result in assay [2] is “inactive”.
On to `CCCCC(C=O)NC(=O)C(CC(C)C)NC(=O)OCc1ccccc1` (configuration not stated), for which, in assay [3], the Potency entry is “inactive”.
Consider `NCC1CCC(C(=O)O)CC1` (configuration not stated), for which the compound was called inactive in assay [4].
With `CC1(C)OC2CC3C4CC(F)C5=CC(=O)C=CC5(C)C4C(O)CC3(C)[C@]2(C(=O)CO)O1` (some centres not stated), in assay [3], the Potency entry is “inactive”. Moreover, the result in [4] was inactive.
As for `CC(NCCc1ccc(O)cc1)C(O)c1ccc(O)cc1` (configuration not stated), in assay [2], the Potency entry was “inactive”. Also, in assay [4], the outcome was inactive.
For `COc1ccnc(CS(=O)c2nc3ccc(OC(F)F)cc3[nH]2)c1OC` (configuration not stated), in [4], the result was inactive.
For the compound `Cc1cc2nc3c(=O)[nH]c(=O)nc-3n(CC(O)C(O)C(O)CO)c2cc1C` (configuration not stated), the Potency result in assay [1] and in [2] was “inactive” throughout.
As to `Cc1ccc2c(c1)C(=O)[C@]1(O)CCN(c3ccccc3)C1=N2`, the Potency result in assay [3] was “inactive”.
`OC(c1cc(C(F)(F)F)nc2c(C(F)(F)F)cccc12)C1CCCCN1` (configuration not stated): the compound was classed as inactive in [4].
For `C[C@@H]1C[C@H]2[C@@H]3CCC4=CC(=O)C=C[C@]4(C)[C@@]3(F)[C@@H](O)C[C@]2(C)[C@@]1(O)C(=O)CO`, the result in assay [5], in assay [6], in assay [7] and in assay [8] was inactive.
Turning to `NS(=O)(=O)c1cc(Cl)c(Cl)c(S(N)(=O)=O)c1`, the Potency result in [1] was “inactive”.
As for `O=c1cc(-c2ccc(O)c(O)c2)oc2cc(O)cc(O)c12`, the Potency entry in assay [3] was “inactive”.
For `CN(C)CCN(Cc1ccc(Cl)cc1)c1ccccn1`, the Potency in assay [9] is 0.02 µM (active); in assay [10] it was 6.31 µM (active).
`Cc1ccc(NC(=O)c2cccc(N(C)C)c2)cc1NC(=O)c1ccc(O)cc1`: the Potency entry in [1] is “inactive”.
